GPR151 activ: activators of human GPR151, primary screen, cell-based, PathHunter beta-arrestin, luminescence | G-protein coupled receptor 151 (Homo sapiens), Q8TDV0 | PathHunter beta-arrestin GPR151 cells | activation, % at 11.2 µM | 1% of 650,000 active; in the data active = activation above about 4.9%
Target sequence (Q8TDV0 whole entry, looked up): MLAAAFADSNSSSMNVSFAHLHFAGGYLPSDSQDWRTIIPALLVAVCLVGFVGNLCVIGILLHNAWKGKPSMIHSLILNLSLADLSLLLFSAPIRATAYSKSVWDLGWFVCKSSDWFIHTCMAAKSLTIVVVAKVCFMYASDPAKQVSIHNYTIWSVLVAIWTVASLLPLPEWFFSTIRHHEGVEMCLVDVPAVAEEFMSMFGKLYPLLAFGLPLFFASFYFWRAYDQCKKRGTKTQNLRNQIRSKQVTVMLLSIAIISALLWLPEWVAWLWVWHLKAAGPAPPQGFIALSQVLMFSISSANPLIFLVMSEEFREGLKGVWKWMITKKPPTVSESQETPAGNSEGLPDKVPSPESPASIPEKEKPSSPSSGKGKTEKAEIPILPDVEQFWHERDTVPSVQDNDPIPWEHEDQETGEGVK
FBW7 activator: FBW7 E3 ligase activators, primary screen, biochemical, AlphaScreen, human; F-box/WD repeat-containing protein 7 (Homo sapiens), Q969H0; AlphaScreen FBW7–phospho-cyclin E peptide binding, activator screen; normalized activity (activation), % at 26.1 µM; 0.13% of 650,000 active; in the data active = normalized activity above about 1.9%;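 also: purified mutant Fbw7 with reduced substrate affinity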
TEAD-YAP block: TEAD-YAP interaction inhibition, primary screen, TEAD-YAP interaction inhibitor project, luminescence, HEK-TIYL cells. TEAD-Gal4/YAP UAS-luciferase luminescence. inhibition, % at 9.12 µM. 1.4% of 640,000 active. AID 1259422, 2018; in the data active = inhibition above about 32%
MITF inh: MITF inhibitors, primary screen, biochemical, AlphaScreen, human; Microphthalmia-associated transcription factor (Homo sapiens), O75030; AlphaScreen MITF homodimerization, bead proximity signal; inhibition, % at 2.6 µM; 0.91% of 650,000 active; in the data active = inhibition above about 50%
Each line names hits and unclear results; the compound was inactive in the other large screens. Only some compounds are listed: those with a hit (about 3.5% of all), similar ones and a draw of the others.

COc1ccc(-c2nc(-c3ccccc3)no2)cc1	TEAD-YAP block 53
CCN(CC)C(=O)CSC1=Nc2ccccc2C2=NC(Cc3ccccc3)C(=O)N12 (stereo unspecified)	none
COc1ccc(OC)c(NC(=O)C/C(C)=N/NC(C)=O)c1	none
COc1ccc(N(C(C)C(=O)Nc2cc([N+](=O)[O-])ccc2OC)S(C)(=O)=O)cc1 (stereo unspecified)	TEAD-YAP block 50.5
Cc1c(/C=N/Nc2cccc3cccnc23)c(=O)n(-c2ccccc2)n1C	TEAD-YAP block 88
O=[N+]([O-])c1ccc(NC(c2ccccn2)c2ccc3cccnc3c2O)cc1 (stereo unspecified)	TEAD-YAP block 87
COC(=O)CN1C(=O)C2(C(C#N)=C(N)Oc3n[nH]c(-c4cc(OC)c(OC)c(OC)c4)c32)c2ccccc21 (stereo unspecified)	none
CCCCn1c(SCc2ccc(Cl)cc2)nc2ccsc2c1=O	none
Cc1nc(NCC2CC2)sc1-c1ccn(CCN2CCOCC2)n1	none
COc1cc([N+](=O)[O-])ccc1N/C=C/C(=O)c1cccs1	TEAD-YAP block 80
Oc1c(C(c2cccs2)N2CCOCC2)ccc2cccnc12 (stereo unspecified)	TEAD-YAP block 77, MITF inh 61
O=C1CCCC2=C1C(c1cccc(Br)c1)Nc1ccc(C(=O)c3ccccc3)cc1N2 (stereo unspecified)	TEAD-YAP block 68
COc1ccc(-c2cc(-c3ccccc3)nc(N3CCCCC3)c2C#N)cc1	none
c1cnn(Cc2ccc(Nc3nccc(-c4cncc(N5CCOCC5)c4)n3)cc2)c1	TEAD-YAP block 65.3
CCC1=NN2C(=N)/C(=C/c3cc(Br)c(OCCOc4ccc(C)cc4)c(OC)c3)C(=O)N=C2S1	MITF inh 61
CCOC(=O)c1c(NC(=O)CSc2nnc(CNC(=O)c3ccc([N+](=O)[O-])cc3)n2-c2cccc(C)c2C)sc2c1CCC2	none
CCS(=O)(=O)c1ncc(Cl)c(C(=O)Nc2ccc(OC)c(Cl)c2)n1	TEAD-YAP block 50
O=C(Nc1ccc2nc(-c3ccco3)c(-c3ccco3)nc2c1)N1CCCC1	MITF inh 94
Cc1[nH]c(=O)[nH]c(=O)c1S(=O)(=O)N1CC(C)CC(C)C1 (stereo unspecified)	none
CCN(CC)CCCNCC(=O)N1c2ccccc2Sc2ccccc21	TEAD-YAP block 40
Cc1cc(=O)[nH]c(SCc2cccc(Oc3ccccc3)c2)n1	none
N#Cc1cccc(NC(=O)C[n+]2c(N)sc3ccc4ccccc4c32)c1	TEAD-YAP block 43.1
CN(C)c1ccc(NC2=C([N+](=O)[O-])C(=O)c3ccccc32)cc1	MITF inh 86
CCN(CC)c1ccc(NC(=S)Nc2ccc(S(N)(=O)=O)cc2)cc1	MITF inh 74.4
Cc1cncc2cccc(NC3CCCN(C(=O)C(O)c4ccc(Br)cc4)C3)c12 (stereo unspecified)	TEAD-YAP block 47
COc1ccc(CN2CCN(Cc3ccccc3Br)CC2)cc1OC	none
CCOC(=O)CSc1nc2c(sc(=S)n2-c2ccc(Cl)c(C)c2)c(=O)n1-c1ccccc1OC	FBW7 activator 2.1
CC(=O)c1ccc(Nc2nccc(-c3cccc(NS(C)(=O)=O)c3)n2)cc1	TEAD-YAP block 81.8
CNC(=O)Cc1nc2ccccc2n1CC(=O)Nc1cc(C)ccc1C	none
Cn1nccc1Nc1nc(NCCc2ccc(O)cc2)c2ncn(-c3ccsc3)c2n1	TEAD-YAP block 59.8
c1csc(-c2cnc3ccc(NC4CCOCC4)nn23)c1	TEAD-YAP block 47
COc1cccc(/C=N/NC(=O)c2cc(-c3cccn3C)n[nH]2)c1O	TEAD-YAP block 38
CSc1ccc(/C=C/c2ccc3cccc(O)c3n2)cc1	TEAD-YAP block 34
CC(C)(C)c1ccc(C(=O)NCCOc2ccccc2)cc1	TEAD-YAP block 36
CN(C)C1(CNC(=O)Cc2cccc3ccccc23)CCCCC1	none
CC(=O)c1cccc(NC(=O)CCc2c(C)nc3ncnn3c2C)c1	none
Cc1ccc(S(=O)(=O)Nc2ccccc2/C=N/n2cnnc2)cc1	TEAD-YAP block 51.0
CC1CC(C(O)c2ccccn2)C(=O)C(C(O)c2ccccn2)C1 (stereo unspecified)	TEAD-YAP block 40
Cc1cc(C(=O)Nc2ccc3c(c2)OCO3)on1	none
Cc1ccc(-n2nc3c(c2NC(=O)c2cc([N+](=O)[O-])ccc2Cl)CS(=O)(=O)C3)cc1	none
COc1cccc(/C=N/NC(=O)c2cccc(Br)c2)c1O	TEAD-YAP block 63.6
COc1cc(OC)cc(C(=O)Nn2c(-c3ccc(C(C)(C)C)cc3)nc3ccccc3c2=O)c1	TEAD-YAP block 38.2
Cc1ccc(-c2noc(C3CCCN(S(=O)(=O)c4ccc5ccccc5c4)C3)n2)o1 (stereo unspecified)	none
COc1ccc(C(=O)COC(=O)c2ccccc2[N+](=O)[O-])cc1	none
CC(=O)Nc1ccc(Nc2nc(Nc3nccc4ccccc34)nc3c2ncn3C(C)C)cc1	TEAD-YAP block 45
Cc1cc(-n2c(SCc3cccc([N+](=O)[O-])c3)nc3n[nH]c(C)c3c2=N)ccc1Cl	none
C=CCNC(=O)CCC(=O)OC(C)C	none
Cc1ccc(N2CCN(c3ncnc4c3c(-c3ccccc3)cn4-c3ccc(Br)cc3)CC2C)cc1 (stereo unspecified)	FBW7 activator 3.7
CCCCNC(=O)CSc1nc(Nc2ccc3c(c2)OCO3)c2ccccc2n1	none
O=C(NCCCN1CCCC1=O)c1ccc(Sc2ccc(F)cc2)c([N+](=O)[O-])c1	none
Cc1ccc(Nc2nc(-c3c(C)nc4ccccn34)cs2)c(C)c1	TEAD-YAP block 53
CC(C)COc1ccc(C(=O)NCCCCCC(=O)O)cc1	TEAD-YAP block 47
Cc1sc2nc(C(C)C)n3c(=S)[nH]nc3c2c1C	TEAD-YAP block 55
COCCNC(=O)c1cccc(OC2CCN(Cc3ccc(F)c(OC)c3)CC2)c1	none
CCCCNc1ncnc(N)c1[N+](=O)[O-]	none
CC(=O)n1c2c(c3ccccc31)OC(N)=C(C#N)C2c1cc(Br)ccc1F (stereo unspecified)	TEAD-YAP block 61
COC(=O)c1ccc2nc(-c3ccc(F)cc3)cn2c1	TEAD-YAP block 42
CCOC(=O)COc1cc(C)c2c(=O)c(-c3nc(C)cs3)coc2c1	none
COc1ccc(S(=O)(=O)N2c3cc(C)ccc3C(C)=CC2(C)C)cc1	TEAD-YAP block 63
CC(C)(C)c1ccc(C(=O)Nc2ccc(S(=O)(=O)Nc3nccs3)cc2)cc1	none
C=C1N(c2ccc(C)cc2)C(=O)OC1(C)C	none
CCCOC(=O)C1=C(C)NC(=O)NC1c1ccc(Cl)cc1Cl (stereo unspecified)	none
COC(=O)[C@@H]1C[C@@H](NC(=O)c2ccccc2F)CN1Cc1ccccc1F	none
CN(C)c1ccc(/C=C2/SC(=Nc3ccccc3Cl)NC2=O)cc1	TEAD-YAP block 45
COc1ccc(OCc2ccccc2)c(/C=C2/N=C(C)OC2=O)c1	none
COC(=O)c1[nH]c2c(c1C)C(=O)CC(c1ccc(F)cc1)C2 (stereo unspecified)	TEAD-YAP block 40
CC1CN(Cc2cc([N+](=O)[O-])c3cccnc3c2O)CC(C)O1 (stereo unspecified)	TEAD-YAP block 54, MITF inh 84

From PubChem
